The results in this text go back to ChEMBL document CHEMBL1157539, “Thousands of chemical starting points for antimalarial lead identification” (Nature, 2010).

The first experiment concerns Plasmodium falciparum. Briefly: GSK_TCMDC: Inhibition of Plasmodium falciparum 3D7 in whole red blood cells, using parasite LDH activity as an index of growth. Test compounds present at 2uM. The experiment is classed as functional.
In general, Inhibition refers to the relative decrease from the control value, in per cent. As for `O=C(O)C(F)(F)F.O=c1ccc2ccc(F)c3c2n1CC3CN1CCC(NCc2ccc(-c3cccc(Cl)c3)nc2)CC1` (stereo not given), the Inhibition came out at 96%.

Compound `Cc1ccc(Oc2ccc(CNc3nc(Nc4cccc(F)c4)nc(Nc4cccc(F)c4)n3)cc2)cc1` yielded an Inhibition of 86%.

As to `CN1CCCCC1CCc1cc(C(=O)Nc2ccc(-c3ccc(O)cc3)cc2)ccc1O` (stereo not given), the Inhibition was 91%.

`Cc1cc2nc(-c3cc(-c4cccc(NS(C)(=O)=O)c4)cnc3N)[nH]c2cc1C`: the Inhibition was 100%.

With `Cc1nnsc1C(=O)Nc1ccc(-c2cccc(-c3nc4cc(F)ccc4[nH]3)c2)cc1`, the Inhibition is 96%.

As for `COc1ccc2nc3cc(Cl)ccc3c(NCCN(C)C)c2c1`, the Inhibition worked out at 100%.

As for `CC(C)c1cc(Oc2c(I)cc(CCNCc3ccccc3)cc2I)ccc1O.Cl`, the Inhibition was 95%.

The compound `Cc1ccc(N2CCc3c(-c4cc5cccnc5nc4C)cc(C)nc32)c(Cl)c1.O=C(O)C(F)(F)F` yielded an Inhibition of 96%.

Consider `COc1cc(CN=C(S)NN=C(C)c2ccccn2)cc(OC)c1OC`, for which the Inhibition is reported as 99%.

For `O=C(NCc1cccc(F)c1)Nc1cccc(-c2ccc(-c3nc4cc(F)ccc4[nH]3)cc2)c1`, the Inhibition amounted to 84%.

Regarding `CC(C)c1cn2c3c(cc(C(=O)N[C@@H](Cc4ccccc4)[C@H](O)CNC4CCCCC4)cc13)N(C)S(=O)(=O)CC2.O=CO`, the Inhibition amounted to 98%.

`CC(C)CC(=O)N1CCNC[C@@H]1C(=O)NC1CC1.O=C(O)C(F)(F)F` yielded an Inhibition of 82%.

Regarding `Cc1onc(-c2ccccc2)c1-c1nc(NCCC(c2ccccc2)c2ccccc2)no1`, the Inhibition is on record as 100%.

`CS(=O)(=O)c1cccc(-c2cnc(N)c3cc(-c4cccc(F)c4)ccc23)c1`: the Inhibition turned out to be 97%.

`CCCCCCN1CCCN(Cc2ccc(C(=O)Nc3cccc(CC)c3)cc2)CC1.O=C(O)C(F)(F)F` showed an Inhibition of 85%.

Consider `COc1ccc(C=NN=c2cc(C)[nH]c3c(C)cccc23)c2ccccc12`, for which the Inhibition turned out to be 100%.

Regarding `CC(c1cccc(Nc2nccc(-c3c(-c4cccc(NC(=O)c5c(F)cccc5F)c4)nn4ccccc34)n2)c1)S(C)(=O)=O` (stereo not given), the Inhibition came to 98%.

`CCN1CCN(c2ccc(NC(=O)c3cc4c(C)nn(-c5ccccc5)c4s3)cc2C)CC1` yielded an Inhibition of 100%.

Turning to `CCCn1cnc2cc(C(=O)Nc3ccc(-c4cccc(CN(C)C)c4)cc3)ccc2c1=O`, the Inhibition is 95%.

Turning to `CCOC(=O)Cn1ccc2c(NCc3ccccc3)nc(C)nc21`, the Inhibition is 96%.

The compound `Cc1cc(N/N=C/c2ccccc2[N+](=O)[O-])c2ccccc2n1` came in with an Inhibition of 100%.

`Cc1ccccc1C(=O)NC(NC(=S)Nc1ccc([N+](=O)[O-])cc1)C(Cl)(Cl)Cl` (stereo not given) displayed an Inhibition of 100%.

`CC(=O)Nc1ccc(S(=O)(=O)N(Cc2cccc(Oc3ccccc3)c2)C2CCN(C/C=C(\C)CCC=C(C)C)CC2)cc1`: the Inhibition is 100%.

For the compound `Cc1cc(C(=O)OCC(N)=O)c(C)n1-c1ccc(F)cc1`, the Inhibition stood at 97%.

`NC(=O)c1cnc2ccc(-c3cncs3)cc2c1Nc1ccc(F)c(Cl)c1` had an Inhibition of 97%.

As for `O=C(OCc1ccccn1)c1nc2ccccc2[nH]1`, the Inhibition is reported as 92%.

Consider `CCCCCN1CCC(NS(=O)(=O)c2ccc(C(=O)Nc3cccc(C(F)(F)F)c3)cc2)C1.O=C(O)C(F)(F)F` (stereo not given), for which the Inhibition came out at 94%.

As for `COc1ccc(CN2CCC(CNCCc3ccccc3Cl)CC2)cc1.O=C(O)C(F)(F)F`, the Inhibition is on record as 87%.

Compound `COc1ccc(Cn2c(Nc3cccc(C(F)(F)F)c3)nc3cc(C(=O)NC4CC4)cnc32)cc1Cl` registered an Inhibition of 94%.

Consider `O=C(/C=C/c1ccc(Cl)c(Cl)c1)NCCCCCCN1CCN(C(=O)Nc2ccc(Cl)c(Cl)c2)CC1`, for which the Inhibition is on record as 88%.

`Cc1[nH]c(C)c(-c2ccc(-c3ccc(Cl)cc3)nc2)c(=O)c1Cl` yielded an Inhibition of 95%.

`CC(C)c1ccc(NC(=O)c2ccc(CN3CCCN(Cc4cccc(Cl)c4)CC3)cc2)cc1.O=C(O)C(F)(F)F`: the Inhibition turned out to be 90%.

In turn, `COc1cc(NC(=O)CCCCCCCCN2CCN(C)CC2)c2ncccc2c1` displayed an Inhibition of 82%.

As to `CCOC(=O)c1ccc(-c2cnoc2-c2cc(CC)c(OC)cc2O)o1`, the Inhibition amounted to 100%.

The compound `Cc1ccc(NC(=O)NC2CCN(CCCCCNC(=O)/C=C/c3ccc(Cl)c(Cl)c3)CC2)cc1C` displayed an Inhibition of 100%.

The compound `COc1cc(-c2cnc(N)c(-c3nc4ccccc4[nH]3)c2)cc(OC)c1OC.Cl` showed an Inhibition of 100%.

The compound `COc1ccc2ncc(F)c(CCN3C[C@H](CNCc4cc(F)c5c(c4)NC(=O)CO5)[C@H](O)C3)c2n1.Cl` returned an Inhibition of 94%.

Compound `CN1CCCC1CCNC(=O)[C@H](CC1CCCCC1)NC(=O)c1ccc(O)c(-c2ccc(Cl)c(Cl)c2)c1` (stereo not given in full) displayed an Inhibition of 98%.

On to `COc1cccc(NC(=O)Nc2ccc(C)c(-c3ccc(C(=O)Nc4ccncc4)cc3)c2)c1`, for which the Inhibition amounted to 99%.

Take `O=C(/C=C/c1ccc(Cl)c(Cl)c1)NCCCCCN1CCC(NC(=O)Nc2cccc(Cl)c2F)CC1`: the Inhibition amounted to 100%.

In a further experiment the test system is Plasmodium falciparum. The experiment in a line: GSK_TCMDC: Inhibition of Plasmodium falciparum Dd2 in whole red blood cells, using parasite LDH activity as an index of growth. Test compounds present at 2uM. The class given is functional.
As to `O=C(O)C(F)(F)F.O=c1ccc2ccc(F)c3c2n1CC3CN1CCC(NCc2ccc(-c3cccc(Cl)c3)nc2)CC1` (stereo not given), the Inhibition was found to be 33%.

As to `Cc1ccc(Oc2ccc(CNc3nc(Nc4cccc(F)c4)nc(Nc4cccc(F)c4)n3)cc2)cc1`, the Inhibition is 0%.

Regarding `CN1CCCCC1CCc1cc(C(=O)Nc2ccc(-c3ccc(O)cc3)cc2)ccc1O` (stereo not given), the Inhibition turned out to be 11%.

`Cc1cc2nc(-c3cc(-c4cccc(NS(C)(=O)=O)c4)cnc3N)[nH]c2cc1C` displayed an Inhibition of 32%.

In turn, `Cc1nnsc1C(=O)Nc1ccc(-c2cccc(-c3nc4cc(F)ccc4[nH]3)c2)cc1` returned an Inhibition of 27%.

For the compound `COc1ccc2nc3cc(Cl)ccc3c(NCCN(C)C)c2c1`, the Inhibition is recorded as 100%.

With `CC(C)c1cc(Oc2c(I)cc(CCNCc3ccccc3)cc2I)ccc1O.Cl`, the Inhibition was determined as 54%.

Compound `Cc1ccc(N2CCc3c(-c4cc5cccnc5nc4C)cc(C)nc32)c(Cl)c1.O=C(O)C(F)(F)F` yielded an Inhibition of 90%.

`COc1cc(CN=C(S)NN=C(C)c2ccccn2)cc(OC)c1OC` showed an Inhibition of 92%.

`O=C(NCc1cccc(F)c1)Nc1cccc(-c2ccc(-c3nc4cc(F)ccc4[nH]3)cc2)c1` had an Inhibition of 0%.

As for `CC(C)c1cn2c3c(cc(C(=O)N[C@@H](Cc4ccccc4)[C@H](O)CNC4CCCCC4)cc13)N(C)S(=O)(=O)CC2.O=CO`, the Inhibition came out at 99%.

`CC(C)CC(=O)N1CCNC[C@@H]1C(=O)NC1CC1.O=C(O)C(F)(F)F` displayed an Inhibition of 0%.

In turn, `Cc1onc(-c2ccccc2)c1-c1nc(NCCC(c2ccccc2)c2ccccc2)no1` gave an Inhibition of 78%.

In the case of `CS(=O)(=O)c1cccc(-c2cnc(N)c3cc(-c4cccc(F)c4)ccc23)c1`, the Inhibition is on record as 13%.

In the case of `CCCCCCN1CCCN(Cc2ccc(C(=O)Nc3cccc(CC)c3)cc2)CC1.O=C(O)C(F)(F)F`, the Inhibition stood at 54%.

For the compound `COc1ccc(C=NN=c2cc(C)[nH]c3c(C)cccc23)c2ccccc12`, the Inhibition was found to be 98%.

Turning to `CC(c1cccc(Nc2nccc(-c3c(-c4cccc(NC(=O)c5c(F)cccc5F)c4)nn4ccccc34)n2)c1)S(C)(=O)=O` (stereo not given), the Inhibition was 99%.

Compound `CCN1CCN(c2ccc(NC(=O)c3cc4c(C)nn(-c5ccccc5)c4s3)cc2C)CC1` yielded an Inhibition of 81%.

In turn, `CCCn1cnc2cc(C(=O)Nc3ccc(-c4cccc(CN(C)C)c4)cc3)ccc2c1=O` yielded an Inhibition of 6%.

Take `CCOC(=O)Cn1ccc2c(NCc3ccccc3)nc(C)nc21`: the Inhibition was determined as 0%.

Take `Cc1cc(N/N=C/c2ccccc2[N+](=O)[O-])c2ccccc2n1`: the Inhibition was 100%.

`Cc1ccccc1C(=O)NC(NC(=S)Nc1ccc([N+](=O)[O-])cc1)C(Cl)(Cl)Cl` (stereo not given) had an Inhibition of 39%.

With `CC(=O)Nc1ccc(S(=O)(=O)N(Cc2cccc(Oc3ccccc3)c2)C2CCN(C/C=C(\C)CCC=C(C)C)CC2)cc1`, the Inhibition worked out at 99%.

`Cc1cc(C(=O)OCC(N)=O)c(C)n1-c1ccc(F)cc1` returned an Inhibition of 96%.

Take `NC(=O)c1cnc2ccc(-c3cncs3)cc2c1Nc1ccc(F)c(Cl)c1`: the Inhibition turned out to be 99%.

In turn, `O=C(OCc1ccccn1)c1nc2ccccc2[nH]1` displayed an Inhibition of 97%.

With `CCCCCN1CCC(NS(=O)(=O)c2ccc(C(=O)Nc3cccc(C(F)(F)F)c3)cc2)C1.O=C(O)C(F)(F)F` (stereo not given), the Inhibition turned out to be 0%.

As to `COc1ccc(CN2CCC(CNCCc3ccccc3Cl)CC2)cc1.O=C(O)C(F)(F)F`, the Inhibition is 17%.

Take `COc1ccc(Cn2c(Nc3cccc(C(F)(F)F)c3)nc3cc(C(=O)NC4CC4)cnc32)cc1Cl`: the Inhibition is 96%.

`O=C(/C=C/c1ccc(Cl)c(Cl)c1)NCCCCCCN1CCN(C(=O)Nc2ccc(Cl)c(Cl)c2)CC1` displayed an Inhibition of 0%.

Regarding `Cc1[nH]c(C)c(-c2ccc(-c3ccc(Cl)cc3)nc2)c(=O)c1Cl`, the Inhibition was 96%.

`CC(C)c1ccc(NC(=O)c2ccc(CN3CCCN(Cc4cccc(Cl)c4)CC3)cc2)cc1.O=C(O)C(F)(F)F` showed an Inhibition of 12%.

In turn, `COc1cc(NC(=O)CCCCCCCCN2CCN(C)CC2)c2ncccc2c1` came in with an Inhibition of 36%.

In turn, `CCOC(=O)c1ccc(-c2cnoc2-c2cc(CC)c(OC)cc2O)o1` had an Inhibition of 97%.

`Cc1ccc(NC(=O)NC2CCN(CCCCCNC(=O)/C=C/c3ccc(Cl)c(Cl)c3)CC2)cc1C` yielded an Inhibition of 25%.

With `COc1cc(-c2cnc(N)c(-c3nc4ccccc4[nH]3)c2)cc(OC)c1OC.Cl`, the Inhibition was determined as 57%.

`COc1ccc2ncc(F)c(CCN3C[C@H](CNCc4cc(F)c5c(c4)NC(=O)CO5)[C@H](O)C3)c2n1.Cl` returned an Inhibition of 23%.

With `CN1CCCC1CCNC(=O)[C@H](CC1CCCCC1)NC(=O)c1ccc(O)c(-c2ccc(Cl)c(Cl)c2)c1` (stereo not given in full), the Inhibition is reported as 35%.

Compound `COc1cccc(NC(=O)Nc2ccc(C)c(-c3ccc(C(=O)Nc4ccncc4)cc3)c2)c1` gave an Inhibition of 64%.

Turning to `O=C(/C=C/c1ccc(Cl)c(Cl)c1)NCCCCCN1CCC(NC(=O)Nc2cccc(Cl)c2F)CC1`, the Inhibition was 30%.
